Measured values from the supplement of paper PMC6555819.

Key:
Test in all cases: PBM binding z-score (relative to random genomic background probes); higher = stronger binding; sequences stand for … in GC…GCGATTGACAGCGTAGAATGAAGG
[1] = system: FXR:RXRa (NR concentration 270 nM, RXRa partner concentration 90 nM)
How it was run: (§1)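 Scanned fluorescence from custom Agilent 4×180K protein-binding microarrays was regression-normalized. Binding z-scores use random background probes as reference. Ligand-free nuclear receptor dimers were incubated on the arrays for 1 h and detected with antibodies against each partner (one per run).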

[2] = system: LXRa:RXRa (NR concentration 270 nM, RXRa partner concentration 90 nM)
How it was run: as §1

[3] = system: LXRa homodimer (NR concentration 270 nM)
How it was run: as §1

[4] = system: LXRb:RXRa (NR concentration 270 nM, RXRa partner concentration 90 nM)
How it was run: as §1

[5] = system: LXRb homodimer (NR concentration 270 nM)
How it was run: as §1

[6] = system: PPARa:RXRa (NR concentration 270 nM, RXRa partner concentration 90 nM)
How it was run: as §1

[7] = system: PPARg:RXRa (NR concentration 180 nM, RXRa partner concentration 90 nM)
How it was run: as §1

[8] = system: PPARg:RXRa 270nM:90nM, anti-RXR (NR concentration 270 nM, RXRa partner concentration 90 nM)
How it was run: as §1

[9] = system: PPARg:RXRa 30nM:10nM, anti-RXR (NR concentration 30 nM, RXRa partner concentration 10 nM)
How it was run: as §1

[10] = system: PPARg:RXRa 90nM:30nM, anti-RXR (NR concentration 90 nM, RXRa partner concentration 30 nM)
How it was run: as §1

Sequence | PBM binding z-score [1] | PBM binding z-score [2] | PBM binding z-score [3] | PBM binding z-score [4] | PBM binding z-score [5] | PBM binding z-score [6] | PBM binding z-score [7] | PBM binding z-score [8] | PBM binding z-score [9] | PBM binding z-score [10]
TCATACAGGTAATACAGGTGAAAGTCGGCATCTA | 0.813 | 1.42 | 0.615 | 1.31 | 0.285 | 1.88 | 0.982 | 2.34 | 3.85 | 3.1
GCGACTGGGGCAAAGCAGCTTACCATAAGGTTGG | -0.808 | -0.965 | -0.698 | -0.42 | -1.09 | 0.229 | 1 | 1.18 | -0.326 | 0.688
GCTGCTAGGTCAACTCATGGTCAGCTAAAGCTCG | 4.3 | 2.9 | 0.227 | 2.29 | 0.577 | 3.73 | 2.73 | 3.12 | 0.277 | 1.79
CCAGACAGGTGAACGGTAACTCAGTCTGGTACGC | -0.375 | -0.082 | -0.28 | -0.0922 | -0.29 | 0.511 | 0.882 | 0.577 | -0.465 | 0.132
TCTGATAGGTCAACGATGGTCAGCTAATCTGCTA | 5.29 | 4.83 | 0.975 | 3.31 | 0.737 | 4.76 | 3.47 | 4.48 | 3.79 | 4.21
ATCTCTCGGTAAAAGTTCAGTGAATCCCGAGGAT | 0.576 | 1.16 | 1.29 | 1.07 | 1.12 | 2.92 | 3.81 | 5.71 | 3.76 | 6.34
AGAATGAGGTTACCAAAGATCAGGGGAACGCTTG | 1.87 | 6 | -0.402 | 3.15 | -0.39 | 3.44 | 2.74 | 2.72 | 1.04 | 2
CGAACTAGGTCATCCAGGATAGTGAATACATTGA | 4.33 | 2.51 | 0.425 | 2.22 | -0.0288 | 4.87 | 7.49 | 6.2 | 3.48 | 5.72
GCTAGGAGGACAAGGTCAGAGCTTTGTCCGTAGA | 1.46 | 1.37 | -0.572 | 0.865 | -0.916 | 2.36 | 0.985 | 1.44 | -0.224 | 0.93
CCTACTGGGCCAAGGTCATCGATCAGTCAAAGCA | 3.48 | 3.15 | 0.707 | 2.74 | -0.415 | 4.23 | 4.52 | 4.7 | 2 | 4.15
CCTAGCAGGCCAGTCTGGGTCACTCAAGGCTTGA | 0.876 | 0.686 | -0.81 | 0.487 | -1.44 | 2.13 | -0.179 | 0.439 | -1.1 | 0.0493
GCAGATAGGTAATACAAGGTGAAAGTCCGATTGT | 1.42 | 2.24 | 0.134 | 0.475 | -0.791 | 1.04 | 0.544 | 0.592 | 0.199 | 0.421
ATCACTAGGTAAAAGTTCAGTGAATCCCGAGGAT | 0.841 | 1.47 | 1.23 | 0.945 | 0.59 | 4.85 | 8.25 | 8.67 | 7.65 | 9.23
CAAACTAGGTCAAACGTCAAAGTCGAGCCAACCA | 5.56 | 4.17 | 1.04 | 3.16 | 1.12 | 6.14 | 10.8 | 9.01 | 8.48 | 9.75
TCTGCTAGGTCAACGATGGTCGGCTAATCTGCTA | 3.06 | 2.14 | -0.28 | 1.11 | -0.00978 | 2.9 | 2.1 | 3.01 | 1.81 | 2.42
TCTTGTAGATCAATAGAGGTCAAGAAAGTGCGCT | 3.34 | 5.24 | 3.98 | 4.27 | 1.1 | 4.19 | 1.36 | 3.32 | 3.08 | 3.18
CTACCAAGGTGAACAAGGTCGTTGATTACTATTC | 1.47 | 1.38 | 0.19 | 1.91 | -0.383 | 2.45 | 1.12 | 1.4 | 0.0996 | 0.622
CGAACTAGGTAATCCAGGACAGTGAATACATTGA | -0.0818 | -0.39 | -0.012 | -0.349 | -0.454 | 1.23 | 1.56 | 0.982 | 0.536 | 0.507
ATATCTAGGTTACATCCGGGTCATTCAGGCTATG | 2.52 | 4.41 | 1.93 | 3.04 | 1.64 | 4.41 | 6 | 5.11 | 2.4 | 4.09
AGTCAAAGTTCATCTATGTAACGTAAGATATGCT | 6.5 | 5.79 | 5.16 | 3.59 | 1.69 | 4.44 | 6.21 | 5.9 | 3.03 | 5.29
CCTACTCGGCCAAGGTCATTGATCAGTCAAAGCA | 3.57 | 3.69 | 2.12 | 3.18 | 0.93 | 3.52 | 1.32 | 2.35 | 0.335 | 1.69
CCTGCTGGGCCAAAGGTCATTGATTCCAATGCTC | 5.24 | 5.14 | 3.92 | 4.66 | 0.872 | 5.78 | 9.98 | 8.99 | 8.27 | 9.45

Sequence | PBM binding z-score [1] | PBM binding z-score [2] | PBM binding z-score [3] | PBM binding z-score [4] | PBM binding z-score [5] | PBM binding z-score [6] | PBM binding z-score [7] | PBM binding z-score [8] | PBM binding z-score [9] | PBM binding z-score [10]
ATCTCTTGGTAACCAAGTTCAGTGAATGCCGAAC | 0.478 | 1.31 | 0.59 | 1.22 | 0.681 | 0.472 | 0.0645 | 0.369 | -0.134 | 0.145
CGTCCAAGGTCAGCAGGTCAGGGAAAGCGACGTG | 5.75 | 3.75 | 0.358 | 3.11 | -0.252 | 4.79 | 4.23 | 4.7 | 1.38 | 3.21
GCTAGTAGTTGAAAGGGCAACCGAATGATTCTCG | 0.181 | 0.507 | 0.0629 | 0.605 | -0.496 | 2.52 | 4.19 | 5.71 | 4.3 | 5.8
CCTACTGGGCCATCAGGTAATTGATATCAACGTT | -0.165 | -0.235 | -0.14 | -0.089 | -0.373 | 0.452 | 1.15 | 1.85 | 0.313 | 1.17
ATATGTAGGTTAGCAGGGGTCATTCAGACTAGGC | 5.14 | 5.99 | 4.53 | 5.37 | 1.78 | 5.56 | 6.6 | 5.97 | 3.32 | 5.33
TCGAGTAGGTTACCAATGGGTCATTCAGCTTTCT | 1.16 | 3.38 | 0.134 | 2.15 | -0.601 | 2.66 | 0.754 | 1.91 | 1.5 | 1.72
ACAATGAGGTTACCAAAGATCAGGGAAACGCTTG | 1.97 | 6.4 | 0.286 | 3.25 | 0.572 | 3.26 | 2.36 | 2.11 | 0.698 | 1.61
ACTAGCAGGACAAGTTTGGGTCACTCAAACAAAG | 0.14 | 0.146 | -0.00824 | 0.621 | -0.0447 | 1.36 | 0.27 | 0.0968 | -0.0869 | -0.0203
TGAATGAGGCTATAAGATCAGGGAACGTTGCAAA | -0.518 | -0.611 | -0.669 | -0.726 | -0.998 | -0.176 | 0.387 | 0.203 | 0.0907 | -0.0194
GCGACTGGGGCAAAGCAGGTCACCATAAGGTTGG | 0.839 | 1.93 | -0.00602 | 1.53 | -1.06 | 3.18 | 2.77 | 2.65 | 0.521 | 1.7
CCTACTGGGCCATTCAGAGGTCGTTGATCATATG | 0.36 | 0.813 | 0.735 | 0.964 | -0.712 | 1.97 | 0.916 | 1.26 | -0.074 | 0.672
ATCGAAAGGTCGTGAGGTTAGTATACAGAAAGGC | 5.61 | 4.18 | 0.638 | 3.63 | 0.777 | 5.04 | 3.95 | 4.19 | 1.92 | 3.08
AGTCAAAGTTCACTAGCTAACGTAAGATTCAGCT | 4.87 | 4.82 | 2.93 | 3.04 | 1.11 | 3.91 | 5.29 | 5.49 | 2.82 | 4.54
CCTCGGAGGAGAGAAGGTCAGAGCTGTCCGCTTT | 0.811 | 0.874 | -0.155 | 0.734 | -0.806 | 1.62 | -0.501 | 0.307 | -0.994 | -0.582
AGAACGAGGGCACGTTGAGTTGATAGCAGAGTAG | 0.758 | 0.705 | -0.372 | 0.249 | -0.789 | 2.23 | 2.19 | 1.42 | 0.235 | 0.958
CCGACTGGGGCAGAGGTTACCATACTCAGTACGA | 0.287 | 0.761 | -0.0955 | 1.34 | -1.08 | 3.62 | 8.22 | 7.57 | 6.11 | 7.57
CTCGAAAGGTCGGTTGAGGAGAGTATACGGATAA | 1.93 | 1.38 | -0.296 | 1.13 | 0.0344 | 2.25 | 0.367 | 1.09 | 0.298 | 0.525
TCTTGTAGATCAAACAGGTTAAGAAAGCCTGAGT | 0.553 | 0.608 | 0.121 | 0.509 | -0.073 | 1.1 | -0.134 | 1.44 | 2.65 | 2.3
CCTTACGGGTCACGAGGTTCTAGCACGACGAGCG | 6.53 | 4.22 | -0.19 | 3.53 | 0.0881 | 5.66 | 6.59 | 6.31 | 3.2 | 5.36
ACTAGCAGGCCAAATTTGGGTCACTCAAACAAAG | 0.491 | 0.315 | -0.377 | 0.947 | -0.562 | 2.99 | 1.62 | 1.84 | 0.0732 | 1.04
ACTAGCAGGCCAAGTTTGGGTCACTCCAACAAAG | 0.154 | 0.00504 | -0.19 | 0.664 | -0.49 | 1.18 | -0.0331 | -0.0928 | -0.803 | -0.387
CCTTACGGGTAACTGACAGGTTATAGCATTTGGA | 0.183 | 0.937 | 9.84e-05 | 0.454 | -0.428 | 0.56 | 0.319 | 0.0456 | -0.0329 | -0.0443
